Screening results (PubChem BioAssay)
In the library only some 6.9% were active in any assay of this set; here they are far more common.
MCF10A rerep – DNA re-replication induction in MCF 10a cells | MCF 10A DNA re-replication, Hoechst nuclear intensity, 48 h | Potency, µM (highest dose often 46.1 µM), inactives show at the top dose activity, positive = re-replication, usual class: activators | 350,000 tested, 2.9% active; further: potency means the concentration at half of the fitted maximal effect; % of control where 0% means no effect; nearly all actives have a fitted effect of over 50% in size
SW480 rerep – inducers of DNA re-replication in SW480 colon cancer cells; Potency, µM (highest dose often 46.1 µM), inactives show top-dose re-replication activation, actives largely listed as activators; 340,000 tested, 1.8% active; SW480 DNA re-replication, Hoechst DNA content imaging, 48 h; further: potency means the concentration at half of the fitted maximal effect; % of control where 0% means no effect; nearly all actives have a fitted effect of over 55% in size
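Per well, 250 cells were exposed to pinned compound for 48 hr. Nuclear DNA was visualised with Hoechst (40 min, 37 C) and total object intensity recorded by fluorescence scanning.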
KB-V1 MDR tox – kills drug-selected multidrug resistant KB-V1 cells. AID 1347076. 400,000 tested, 3.4% active. Potency, µM (highest dose often 46.1 µM), hits mostly cytotoxic. KB-V1 MDR cells viability, CellTiter-Glo, 72 h; further: potency means the concentration at half of the fitted maximal effect; on the % scale 0 is the no-effect control and ±100 the full control effect; nearly all actives have a fitted effect of over 60% in size
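qHTS viability screen in drug-selected KB-V1 MDR cells: 72 h compound treatment at 37 degrees C, ATP luminescence end point.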
Giardia killer – Giardia lamblia killing. Giardia lamblia trophozoite viability. activity change, % at 7.66 µM, hits read low. 340,000 tested, 0.15% active; in the data active means activity change below about -80%; inconclusive means between about -30% and that limit;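 further: parasites exposed to compound for two days anaerobically before the ATP read; on the % scale 0 is the no-effect control and ±100 the full control effect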
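Luminescent ATP signal served as the viability read-out, measured 15-30 min after adding ATP detection reagent to trophozoites that had been incubated with compounds for 48 hrs at 37 deg C anaerobically at 100 cells/well.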
ASM inhibitor – inhibitors of human secretory acid sphingomyelinase; P17405; placental ASM, HMU-PC fluorogenic substrate, 60 min; Potency, µM (top dose mostly 57.5 µM), without a hit: at the top dose activity change, negative = inhibition, actives largely listed as inhibitors; 340,000 tested, 0.006% active; AID 504937; further: potency means the concentration at half of the fitted maximal effect
Target sequence (P17405 47-631 limits assumed): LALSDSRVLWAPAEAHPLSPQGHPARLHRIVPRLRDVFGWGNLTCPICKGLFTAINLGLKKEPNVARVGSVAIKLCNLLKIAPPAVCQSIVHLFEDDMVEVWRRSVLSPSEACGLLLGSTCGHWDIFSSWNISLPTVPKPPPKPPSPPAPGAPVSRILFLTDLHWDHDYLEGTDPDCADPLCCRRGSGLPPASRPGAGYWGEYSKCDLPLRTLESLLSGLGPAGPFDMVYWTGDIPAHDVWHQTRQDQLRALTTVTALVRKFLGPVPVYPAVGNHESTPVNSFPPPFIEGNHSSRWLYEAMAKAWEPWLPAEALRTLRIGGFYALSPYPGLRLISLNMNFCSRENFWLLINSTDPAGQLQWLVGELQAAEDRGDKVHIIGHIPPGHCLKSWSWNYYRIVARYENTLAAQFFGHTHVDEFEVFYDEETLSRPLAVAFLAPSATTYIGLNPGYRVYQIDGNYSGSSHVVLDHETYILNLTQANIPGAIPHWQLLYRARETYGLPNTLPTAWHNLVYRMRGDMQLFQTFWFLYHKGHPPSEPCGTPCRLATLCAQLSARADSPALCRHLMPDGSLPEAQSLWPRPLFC
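Steps: dispense placental human ASM, pin compound, wait 10 min at room temperature, add HMU-PC0 substrate at 9 uM final, incubate 60 min at 37 °C, add stop solution raising pH to 10, read fluorescence.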
KB-3-1 tox – KB-3-1 parental cell cytotoxicity. KB-3-1 viability, CellTiter-Glo ATP luminescence, 72 h. Potency, µM (doses to about 46.1 µM), actives largely listed as cytotoxic. 400,000 tested, 1.4% active. AID 1347075; further: potency means the concentration at half of the fitted maximal effect; on the % scale 0 is the no-effect control and ±100 the full control effect; nearly all actives have a fitted effect of over 60% in size
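KB-3-1 cells, DMEM (no phenol red) + 10% FBS; compound by pin transfer, 72 h, 37 °C. Readout: CellTiter-Glo luminescence after 10 min. Data normalized, curve-fitted.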
Numbers without * were called inactive; i = inactive; ? = inconclusive; . = not tested or not shown; ! = a repeat was not active. Unless noted, the call rests on the fitted dose curve; in most records, active means well fitted curve in the direction sought with a large enough effect; inconclusive means small, poorly fitted or top-dose-only effect, or another doubt; inactive means no such curve, though single readings can be large; an effect the other way counts as inactive or inconclusive.

SMILES | MCF10A rerep | SW480 rerep | KB-V1 MDR tox | Giardia killer | ASM inhibitor | KB-3-1 tox
CC(C)CC(c1nnnn1Cc1ccco1)N1CCN(c2cccc(Cl)c2)CC1 (configuration not stated) | ? | ? | ? | 0 | -3% | 10µM*
COc1ccc(NS(=O)(=O)c2ccc(N3CCCC3=O)cc2)cn1 | 10µM* | 21µM* | ? | 31 | 0% | ?
CCN(CC)S(=O)(=O)c1cccc(-c2nnc(SCCOc3ccccc3)o2)c1 | 9% | -2% | 16µM* | 10 | -4% | ?
COc1ccc(CN(C)Cc2nc(Cc3cccc(F)c3)no2)c2cccnc12 | ? | 3% | 1.8µM* | -25 | -3% | ?
COc1ccc(CNC(=O)Cc2ccc(NC(=O)N3CCSc4ncccc43)cc2)cc1OC | . | . | i | . | . | i
COc1cccc(CN2CCN(Cc3cccc(Oc4ccccc4)c3)CC2)c1OC | 15µM* | 23µM* | i | 5 | -4% | i
Cc1cc(=O)[nH]c(SCCc2ccccc2)n1 | -3% | -3% | 12µM* | 24 | 7% | 16µM*
CNC(=O)c1ccc(CN(C)C(=O)/C=C/c2ccc(S(=O)(=O)N3CCCCCC3)cc2)cc1 | . | . | i | . | . | i
COc1ccc(C2Nc3ccccc3C(=O)N2Cc2ccco2)cc1 (configuration not stated) | . | . | i | 10 | . | i
CCOc1ccc2[nH]c(=O)c(CN(Cc3ccco3)Cc3nnnn3Cc3ccccc3)cc2c1 | ? | -1% | ? | 2 | 22% | i
O=[N+]([O-])c1ccc2[nH]c3c(c2c1)CCCC3 | 3% | 2% | ? | 11 | -8% | i
CCOc1ccc(NC(=O)N(C2CCCC2)C2CCN(C(C)=O)CC2)cc1 | -6% | -17% | i | 6 | 8% | i
Cc1ccccc1Cn1c(CN2CCC(C(=O)NCc3cccnc3)CC2)cc2ccccc21 | . | . | i | . | . | i
COc1ccc(-c2cn(Cc3ccc(C(=O)c4ccccc4)cc3)nn2)cc1 | 2.6µM* | ? | 2.6µM*! | 23 | -14% | 4.1µM*!
COc1ccc(NCc2cc3cc4c(cc3n(CC(=O)Nc3ccc(C)cc3)c2=O)OCO4)cc1 | . | . | i | . | . | i
CCCSc1ccc2nc(-c3ccccc3)cn2c1 | ? | . | 21µM* | ? | 5% | 18µM*
COc1ccc(NC(=O)C(C)SCc2ccccc2)cc1OC (configuration not stated) | 10% | -82% | 23µM* | -15 | -1% | i
CC1CCc2c(sc(NC(=O)CSc3nnc(-c4ccccc4)o3)c2C#N)C1 (configuration not stated) | 15% | -82% | ? | 12 | 1% | i
Cc1ccc(S(=O)(=O)Nn2cnnc2)cc1 | -1% | -14% | i | 13 | 3% | i
Cc1[nH]n(-c2ccccc2)c(=O)c1N=Nc1c(O)cc(S(=O)(=O)N(C)C)c2ccccc12 | -38% | 5.8µM* | i | -16 | -15% | ?
CCOC(=O)Nc1ccc2c3c(cccc13)-c1ccccc1-2 | ? | 6.5µM* | ? | 6 | i | ?
CCc1ccc(-n2c(-c3ccccc3)c(C)n3c4c(=O)n(C)c(=O)n(C)c4nc23)cc1 | . | . | i | . | . | i
N#C/C(=C\c1cn(Cc2ccccc2)c2ccccc12)C(=O)NCc1ccco1 | 21µM* | ? | i | -8 | 9% | i
O=C(CSc1ccsc1[N+](=O)[O-])N1CCN(c2ccccc2)CC1 | -1% | -6% | ? | ? | . | 5.8µM*
CCCCC[C@H](O)/C=C/[C@@H]1[C@@H](C/C=C\CCCC(=O)OC)[C@@H](O)C[C@H]1O | -3% | -31% | i | -7 | 2% | i
SMILES | MCF10A rerep | SW480 rerep | KB-V1 MDR tox | Giardia killer | ASM inhibitor | KB-3-1 tox
CCC1CCCCN1CCCNC(=O)c1ccc2c(c1)N(Cc1cccc(C)c1)C(=O)c1ccccc1S2(=O)=O (configuration not stated) | . | . | i | . | . | i
CC(CCc1ccccc1)NC(=O)c1ccc(NC(=O)c2ccccc2)cc1 (configuration not stated) | ? | ? | i | 5 | -1% | i
C=CCN=c1scc(-c2ccc3c(c2)NC(=O)CO3)n1/N=C(\C)c1ccccn1 | ? | -7% | ? | -12 | 19% | 5.2µM*
CN(C)Cc1ccc(-c2nc3cccc4c3n2CCNC4=O)cc1 | ? | ? | i | -10 | 0% | 18µM*
Cc1nc2c3cc(F)ccc3n(Cc3ccccc3F)c2s1 | 105% | ? | ? | 2 | -7% | ?
CCOC(=O)c1c(NC(=O)c2cc(-c3ccc(OC)c(OC)c3)on2)sc(C)c1C | . | . | i | . | . | i
Cc1cc(C)n(-c2nc(-c3ccc(Cl)c(Cl)c3)cs2)n1 | 7.1µM* | -2% | i | 4 | -2% | i
CCOc1cc(NC(=S)Nc2cccc(C)c2)c(OCC)cc1NC(=O)CC(C)C | 11% | 21% | 3.3µM* | -16 | -3% | i
Cc1ccc(C(=O)N2CCN(c3cccc(C)c3C)CC2)o1 | ? | 8% | ? | 9 | 2% | 16µM*
CCCn1nc(NC(C)=O)c2cc3cccc(C)c3nc21 | 18µM* | 18µM* | i | -8 | 427% | i
Cc1nc(OCC(=O)c2ccc(Cl)cc2)c(C#N)c2c1COC(C)(C)C2 | 4.6µM* | 21µM* | i | -1 | -5% | i
Cc1ccccc1CSCC(=O)NC1CCCC1 | -1% | -7% | i | 18 | 2% | i
O=C(COC(=O)C12CC3CC(CC(C3)C1)C2)NCC1CCCO1 (configuration not stated) | . | . | ? | 12 | . | i
COc1ccc(Cn2cc(CN3CC(N4CCN(CCO)CC4)CS3(=O)=O)nn2)cc1 (configuration not stated) | . | . | i | . | . | i
Cc1ccc(S(=O)(=O)N2CC(C(=O)O)Oc3ccccc32)cc1 (configuration not stated) | 0% | -2% | ? | ? | 1% | i
COc1ccc(OC)c(NC(=O)c2cccc(Cn3cc(Br)c([N+](=O)[O-])n3)c2)c1 | 6% | -55% | 4.6µM* | ? | -7% | ?
CCN(CC)c1ccc2cc(S(=O)(=O)c3ccc(C)cc3)c(=O)oc2c1 | 2.6µM* | 3.3µM* | i | -23 | 392% | i
C=C1C=C(C)n2ncc(C(=O)Nc3cccc4cnccc34)c2N1 | . | . | i | . | . | ?
O=C(Nc1ccc(C(F)(F)F)cc1)C(Cc1ccccc1)n1cccc1 (configuration not stated) | . | . | . | -18 | . | .
